Out of some 350,000 compounds screened, about 450 (0.13%) were called active. How the calls were made is not given here. Not all results are given here. Potency and affinity values are given separately.
Assay: inhibitors of VEEV TC-83 cytopathic effect, confirmation, Vero cells (AID 588727)
Settings: VEEV TC-83 cytopathic effect inhibition, at 20 µM
[1] = stronger effect = higher value unless noted
[2] = measured here: 10K pilot screen inhibition, stronger effect = higher value

Cc1nn(Cc2cccc(C(=O)O)c2)c(C)c1[N+](=O)[O-]
inhibition [1]: 1.46% (inactive)

O=C(Nc1ccccc1SCC1CSc2nc3ccccc3c(=O)n21)c1ccccc1Cl (centres undefined)
inhibition [1]: 13.7% (inactive)

O=c1c2ccccc2nc2n1C(CSc1ccccc1)CS2 (centres undefined)
inhibition [1]: 1% (inactive)

Nc1ccccc1SCC1CSc2nc3ccccc3c(=O)n21 (centres undefined)
inhibition [1]: 1.18% (inactive)

O=C(Nc1ccccc1SCC1CSc2nc3ccccc3c(=O)n21)c1ccccc1 (centres undefined)
inhibition [1]: 7.04% (inactive)

CC(NC(=O)Cn1c(=O)[nH]c2ccsc2c1=O)C12CC3CC(CC(C3)C1)C2 (centres undefined)
inhibition [1]: 4.05% (inactive)

O=C(N/N=C/c1ccc(F)cc1)c1cc(-c2ccc3c(c2)OCO3)n[nH]1
inhibition [1]: 3.22% (inactive)

CN(CC(=O)Nc1ccc(F)cc1)C(=O)COC(=O)/C=C/c1ccccc1[N+](=O)[O-]
inhibition [1]: 5.33% (inactive)

COc1ccc(/C=N/Nc2nonc2N)cc1
inhibition [1]: 0.29% (inactive)

COc1ccc(C2c3c(ncn(CCN4CCOCC4)c3=N)Oc3ccc4ccccc4c32)cc1OC (centres undefined)
inhibition [1]: 1.27% (inactive)

COc1ccc(C2c3c(ncn(CCCO)c3=N)Oc3ccc4ccccc4c32)cc1OC (centres undefined)
inhibition [1]: 4.99% (inactive)

Cc1ccc2sc(NNC(=O)C3=COCCO3)nc2c1C
inhibition [1]: 2.26% (inactive)

CN(C)/C=C/C(=O)c1ccccc1OCc1cnc(Cl)s1
inhibition [1]: inactive

CC(C)(C)OC(=O)N1CCN(C(=O)c2[nH]cnc2C(=O)N[C@@H](Cc2ccccc2)C(=O)OCc2ccccc2)CC1
inhibition [1]: 2.09% (inactive)

CC(C)(C)OC(=O)[C@H](Cc1ccccc1)NC(=O)c1nc[nH]c1C(=O)N1CCN(c2ccccc2)CC1
inhibition [1]: 5.56% (inactive)

O=C(CSc1ncn[nH]1)N/N=C/c1ccc(Br)cc1
inhibition [1]: 0.58% (inactive)

Cc1ccccc1NC(=O)COC(=O)C1C2CC3OC(=O)C1C3C2 (centres undefined)
inhibition [1]: 0.18% (inactive)

Cc1nc2c(c(=O)n1CCC1=CCCCC1)c1nc3ccccc3nc1n2/N=C/c1ccccc1
inhibition [1]: inactive

Cc1onc(-c2ccccc2)c1-c1nnc(CN2CCN(S(=O)(=O)c3ccccc3F)CC2)o1
inhibition [1]: 7.39% (inactive)

Cc1ccc(C(=O)NCC(=O)Nc2ncccc2C)s1
inhibition [1]: inactive

COc1ccc(C(=O)NC(=O)Nc2ncccc2C)cc1
inhibition [1]: 3.84% (inactive)

CCCCc1nc2sc3c(c2c(=O)n1NC(=O)c1ccco1)CC(C)(C)OC3
inhibition [1]: 0.57% (inactive)

OCCNC(=S)NCc1ccccc1
inhibition [1]: 0.77% (inactive)

O=C(NCC(=O)N(c1cccc(F)c1)C(C(=O)NC1CCCC1)c1cccnc1)c1cccs1 (centres undefined)
inhibition [1]: inactive

O=C(C1CCCCC1)N(Cc1nc2sc3c(c2c(=O)[nH]1)CCCC3)Cc1cccs1
inhibition [1]: 2.95% (inactive)

Cc1sc2nc(CN(C(=O)c3cccs3)C3CCCC3)[nH]c(=O)c2c1C
inhibition [1]: 5.66% (inactive)

Cc1ccc(-c2ccc(/C=N\n3cnnc3)o2)c(Br)c1
inhibition [1]: 1.33% (inactive)

Cc1nnc(C)n1/N=C/c1ccc(-c2ccccc2Cl)o1
inhibition [1]: inactive

S=c1[nH]nc(-c2ccccn2)n1/N=C/c1ccc(-c2ccccc2Cl)o1
inhibition [1]: 24.7% (inactive)

S=c1[nH]nc(-c2cccc(Cl)c2)n1/N=C/c1ccc(-c2ccccc2Br)o1
inhibition [1]: 23.7% (inactive)

Cc1n[nH]c(=S)n1/N=C/c1ccc(-c2ccccc2[N+](=O)[O-])o1
inhibition [1]: 2.62% (inactive)

Clc1ccccc1-c1ccc(/C=N/n2cnnc2)o1
inhibition [1]: 1.39% (inactive)

COc1ccc(CNC(=O)CNC(C)c2ccc(F)cc2)cc1 (centres undefined)
inhibition [1]: inactive

O=C(Cn1nc(Cc2cccnc2)c2ccccc2c1=O)NCc1ccc(F)cc1
inhibition [1]: 0% [measured here: 10K pilot screen inhibition, stronger effect = higher value]
outcome [1]: inactive

Cc1ccc(NC(=O)CSc2ncn[nH]2)cc1S(=O)(=O)N1CCOCC1
inhibition [1]: 0.49% (inactive)

O=C(CNS(=O)(=O)c1ccccc1)OCc1cccc([N+](=O)[O-])c1
inhibition [1]: 6.33% (inactive)

CN1CCN(c2nc3c(c(=O)[nH]c(=O)n3C)n2CCOc2ccccc2)CC1
inhibition [1]: 1.82% (inactive)

COC(=O)C(NC(=O)CCC(=O)N[C@@H](C(=O)OC)c1ccccc1)c1ccccc1 (some centres undefined)
inhibition [1]: 0.43% (inactive)

O=C(Nc1ccccc1Cl)OC1CCCCC1
inhibition [1]: 0.52% (inactive)

Cc1c(C(=O)N(C)Cc2ccc(OC(F)F)cc2)oc2ccccc12
inhibition [1]: inactive

Cn1c(=O)c2c(nc(N/N=C/c3c(O)n(C4CCCCC4)c(=S)[nH]c3=O)n2C)n(C)c1=O
inhibition [1]: 0.22% (inactive)

C/C(=N\NC(=O)c1ccncc1)c1c(O)n(Cc2ccccc2)c(=O)[nH]c1=O
inhibition [1]: 2.16% (inactive)

CNc1ccc(Br)cc(C(=O)/C=C/c2ccc(OC)cc2)c1=O
inhibition [1]: 7.55% (inactive)

CNc1ccc(Br)cc(C(=O)/C=C/c2ccc(OC)cc2OC)c1=O
inhibition (stronger effect = higher value): 1.14% (inactive)
inhibition [2]: 6.96%

CNc1ccc(Br)cc(C(=O)/C=C/c2cccc(OC)c2OC)c1=O
inhibition [1]: 13.1% (inactive)

CNc1ccc(Br)cc(C(=O)/C=C/c2ccc3c(c2)OCO3)c1=O
inhibition (stronger effect = higher value): 7.74% (inactive)
inhibition [2]: 6.21%

CNc1nc(C)c(C#N)c(-c2ccccc2)c1C(C)=O
inhibition [1]: 0.76% (inactive)

CC[C@]12c3[nH]c4ccccc4c3CCN1C(=O)C(CC(=O)NCCC1=CCCCC1)C[C@@H]2C(=O)N1CCN(C(=O)c2ccco2)CC1 (some centres undefined)
inhibition [1]: inactive

CC(C)c1c(C(=O)N/N=C/c2ccc(OCc3ccccc3)cc2)nnn1-c1nonc1N
inhibition [1]: 2.29% (inactive)

FC(F)(F)c1cccc(Cc2noc(CN(Cc3ccccn3)CC3CCCO3)n2)c1 (centres undefined)
inhibition [1]: 6.18% (inactive)

CCc1ccccc1NC(=O)C1=CN2CCS(=O)(=O)N=C2C=C1
inhibition [1]: 4.92% (inactive)

COC(=O)c1ccc(CSc2ccccc2NC(=S)Nc2cccc(SC)c2)o1
inhibition [1]: 5.66% (inactive)

COC(=O)[C@@H](Cc1ccccc1)NC(=O)CC[C@H]1O[C@@H](n2cc(C)c(=O)[nH]c2=O)C[C@@H]1O
inhibition [1]: inactive

Cc1sc2nc(SCC(=O)c3cccs3)n(Cc3ccco3)c(=O)c2c1C
inhibition [1]: 0.85% (inactive)

C=CCn1c(SCC(=O)c2cccs2)nc2sc(C)cc2c1=O
inhibition [1]: 5.28% (inactive)

CCOCCCNC(=O)c1cn(C)c(=O)c2cc(OC)c(OC)cc12
inhibition [1]: 2.15% (inactive)

— PubChem BioAssay AID588727 (Southern Research Specialized Biocontainment Screening …, 2011)
